Assay outcomes as filed in PubChem BioAssay.
TRAIL sens C8: caspase-8 TRAIL sensitization. 1% of 360,000 active. NB7+C8 cells + TRAIL, ATPlite viability luminescence. inhibition (viability loss, TRAIL sensitization), % at 10 µM;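 active means compounds causing at least 50% loss of cell viability in the single-dose screen, relative to plate controls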
SENP6 inh: blocks the human protease SENP6; Q9GZR1; Recombinant SENP6 catalytic domain, aminoluciferin luminescence; inhibition, % at 10 µM; 1.8% of 330,000 active;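 active means inhibition above about 50% at the single tested dose, limit read from the data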
Target sequence (Q9GZR1 628-1112 limits assumed): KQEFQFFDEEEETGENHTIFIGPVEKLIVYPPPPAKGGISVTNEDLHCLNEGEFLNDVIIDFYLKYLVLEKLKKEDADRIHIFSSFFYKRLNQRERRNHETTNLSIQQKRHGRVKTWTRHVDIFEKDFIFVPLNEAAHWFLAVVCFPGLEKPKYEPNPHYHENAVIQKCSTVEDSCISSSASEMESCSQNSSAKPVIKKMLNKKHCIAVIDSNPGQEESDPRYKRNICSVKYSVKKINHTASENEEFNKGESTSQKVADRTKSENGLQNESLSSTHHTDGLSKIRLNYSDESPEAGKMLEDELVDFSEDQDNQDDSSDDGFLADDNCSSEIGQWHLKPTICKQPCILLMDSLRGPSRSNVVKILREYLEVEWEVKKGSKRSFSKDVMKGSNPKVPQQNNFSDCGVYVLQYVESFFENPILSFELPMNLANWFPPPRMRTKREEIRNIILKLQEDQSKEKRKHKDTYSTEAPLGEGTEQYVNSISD
PPC-1+TRAIL kill: kills PPC-1 cancer cells in the presence of TRAIL. PPC-1 cells + TRAIL, ATPLite viability luminescence. cell killing (% activity), % at 4 µM or 5 µM. 0.41% of 220,000 active. AID 1443;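 active means cell killing above 50% in the first pass at 4 µM, then a duplicate retest at 5 µM averaging 50% or more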
SENP7 inh: SENP7 protease inhibition; recombinant SENP7, Z-RLRGG-aminoluciferin luminescence, 40 min; inhibition, % at 5 µM; 1.5% of 330,000 active;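 active means inhibition above about 50% at the single test dose, limit read from the data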
SENP8 block-1: inhibitors of human SENP8 protease. 0.64% of 360,000 active. inhibition, % at 20 µM. recombinant SENP8, Nedd8 substrate fluorescence. Q96LD8; in the data active means inhibition mostly above about 40%, no sharp cut-off; inactive means mostly below about 27%
Target sequence (Q96LD8 whole entry, looked up): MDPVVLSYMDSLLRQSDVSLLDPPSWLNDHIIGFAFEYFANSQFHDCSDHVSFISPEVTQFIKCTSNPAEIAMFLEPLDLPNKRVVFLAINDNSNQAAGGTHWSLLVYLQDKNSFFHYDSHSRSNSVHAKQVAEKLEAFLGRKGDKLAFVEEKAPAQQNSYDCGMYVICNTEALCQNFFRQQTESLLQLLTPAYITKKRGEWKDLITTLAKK
SENP8 block-2: blocks the human protease SENP8 | AID 2540 | purified SENP8, Z-RLRGG-aminoluciferin cleavage, luminescence | Q96LD8 | inhibition, % at 10 µM | 1.2% of 330,000 active; in the data active means inhibition above about 50%
SENP8 conf-1: confirmation of human SENP8 protease inhibitors. Recombinant SENP8, Z-RLRGG-aminoluciferin luminescence, 60 min. inhibition, % at 12.5 µM. shares compounds with SENP7 inh. 40% of 6,200 active;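 active means mean inhibition across replicates above about 50%, limit read from the data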
SENP6 confirm: human SENP6 inhibition, confirmed; inhibition, % at 12.5 µM; shares compounds with SENP7 inh; recombinant SENP6, Z-RLRGG-aminoluciferin luminescence; 58% of 6,200 active
SENP7 conf: confirmation of human SENP7 protease inhibitors; 69% of 6,200 active; shares compounds with SENP7 inh; inhibition, % at 12.5 µM; recombinant SENP7, Z-RLRGG-aminoluciferin luminescence, 40 min; AID 488917
Casp3 SENP sel: inhibits human caspase-3 in SENP selectivity test. shares compounds with SENP7 inh. purified caspase-3, Z-DEVD-aminoluciferin luminescence, 60 min. inhibition, % at 12.5 µM. 60% of 6,200 active;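 active means mean inhibition above about 50%, limit read from the data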
SENP luc ctr: counter-screen for SENP inhibitors: luminescence interference. Pre-incubated SENP8/Z-RLRGG-aminoluciferin, luciferase luminescence interference. inhibition, % at 12.5 µM. 39% of 6,200 active. AID 488919. shares compounds with SENP7 inh;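 active means mean inhibition above about 50% when retested at one dose, limit read from the data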
SENP8 conf-2: SENP8 (human) inhibition, single concentration confirmation; inhibition, % at 25 µM; purified SENP8, Nedd8-AMC/pro-Nedd8 cleavage fluorescence, 30 min; shares compounds with SENP8 block-1; 15% of 1,400 active; in the data active means inhibition mostly above about 39%, no sharp cut-off; inactive means mostly below about 34%
Large screens that a line does not name were inactive (follow-up assays come after a bar, where shown). Compounds with a hit are over-represented: about 3% of the library has one in this group of screens.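 How the source made its calls, unless noted: active means mean inhibition above about 50% in the one-dose retest (limit read from the data); inactive means the rest.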

N=c1oc2ccc(Cl)cc2cc1C(=O)Nc1ccc(F)cc1	none (no result: PPC-1+TRAIL kill)
O=c1[nH]c2ccccc2nc1/C=C/c1ccc(Cl)cc1	TRAIL sens C8 73, SENP7 inh 72 | SENP8 conf-1 inactive | SENP6 confirm inactive | SENP7 conf inactive | Casp3 SENP sel inactive | SENP luc ctr inactive
O=C(Cc1ccccc1)c1nc2ccccc2s1	SENP6 inh 69, SENP8 block-1 48, SENP8 block-2 54 | SENP8 conf-1 inactive | SENP6 confirm 64 | SENP7 conf 87 | Casp3 SENP sel 62 | SENP luc ctr inactive | SENP8 conf-2 67
Cc1ccc(/C(O)=C2/C(=O)C(=O)N(CC(=O)O)C2c2ccc([N+](=O)[O-])cc2)cc1 (stereo not drawn)	none (no result: PPC-1+TRAIL kill)
COc1ccc(C(=O)N2C=Cc3ccccc3C2C(N)=O)cc1 (stereo not drawn)	none (no result: SENP6 inh, PPC-1+TRAIL kill, SENP7 inh, SENP8 block-2)
O=C1OC(Nc2cc(Br)cc3cccnc23)c2ccccc21 (stereo not drawn)	SENP6 inh 94, SENP7 inh 92, SENP8 block-1 41 | SENP8 conf-1 inactive | SENP6 confirm 63 | SENP7 conf 51 | Casp3 SENP sel inactive | SENP luc ctr inactive | SENP8 conf-2 inactive
O=C(Nc1cccc(C(F)(F)F)c1)c1cc[n+]([O-])cc1	none (no result: PPC-1+TRAIL kill)
O=C(NNc1cc(N2CCCC2)nc(N2CCCC2)n1)c1ccc([N+](=O)[O-])cc1	SENP6 inh 91, SENP7 inh 92, SENP8 block-1 77, SENP8 block-2 75 (no result: PPC-1+TRAIL kill) | SENP8 conf-1 inactive | SENP6 confirm 61 | SENP7 conf inactive | Casp3 SENP sel inactive | SENP luc ctr inactive | SENP8 conf-2 75
O=C(O)c1cc(Cl)c(Cl)cc1C(=O)Nc1cccc2cccnc12	SENP7 inh 69, SENP8 block-1 61 | SENP8 conf-1 inactive | SENP6 confirm inactive | SENP7 conf inactive | Casp3 SENP sel inactive | SENP luc ctr inactive | SENP8 conf-2 inactive
Cc1c(Cl)cccc1N=Cc1ccc([N+](=O)[O-])s1	SENP6 inh 51, SENP8 block-1 68, SENP8 block-2 55 | SENP8 conf-1 inactive | SENP6 confirm inactive | SENP7 conf inactive | Casp3 SENP sel inactive | SENP luc ctr inactive | SENP8 conf-2 inactive
O=C(Nc1ccc(N2CCCCC2)cc1)c1ccc([N+](=O)[O-])o1	SENP6 inh 87, SENP7 inh 93, SENP8 block-1 38, SENP8 block-2 74 (no result: PPC-1+TRAIL kill) | SENP8 conf-1 inactive | SENP6 confirm 90 | SENP7 conf 100 | Casp3 SENP sel 85 | SENP luc ctr inactive | SENP8 conf-2 inactive
COc1ccc(Nc2ccc(OC)cc2)cc1	SENP6 inh 54, SENP8 block-1 96 | SENP8 conf-1 inactive | SENP6 confirm inactive | SENP7 conf inactive | Casp3 SENP sel inactive | SENP luc ctr inactive | SENP8 conf-2 inactive
COc1cc(OC)cc(C(=O)Nc2cccc3cccnc23)c1	none (no result: PPC-1+TRAIL kill)
CCC(Cc1ccccc1)NC(=O)CCc1ccccc1 (stereo not drawn)	none (no result: PPC-1+TRAIL kill)
COCCCNS(=O)(=O)c1ccc(Oc2ncc(C(F)(F)F)cc2Cl)cc1	none
COc1ccc(C)cc1Nc1n[n+](-c2ccccc2)c(-c2ccc(NC(C)=O)cc2)s1	none (no result: PPC-1+TRAIL kill)
COc1cc(NC(=O)CNc2cccc(S(=O)(=O)N3CCOCC3)c2)cc(OC)c1	none (no result: PPC-1+TRAIL kill)
Oc1ccc(N=Cc2ccc(OCc3ccccc3)cc2)cc1	SENP6 inh 91, SENP8 block-1 66, SENP8 block-2 57 | SENP8 conf-1 inactive | SENP6 confirm 57 | SENP7 conf 68 | Casp3 SENP sel inactive | SENP luc ctr inactive | SENP8 conf-2 inactive
COc1ccc(C2=Nc3cccc4cccc(c34)N2)cc1	none
CCCCn1c(NC(=O)c2ccc(Br)o2)c(S(=O)(=O)c2ccccc2)c2nc3ccccc3nc21	SENP6 inh 87, SENP8 block-2 86 | SENP8 conf-1 inactive | SENP6 confirm inactive | SENP7 conf inactive | Casp3 SENP sel inactive | SENP luc ctr inactive
O=C(CCc1ccccc1)NNc1cc(N2CCCCC2)nc(N2CCCCC2)n1	SENP7 inh 58, SENP8 block-1 47 | SENP8 conf-1 inactive | SENP6 confirm inactive | SENP7 conf inactive | Casp3 SENP sel inactive | SENP luc ctr inactive | SENP8 conf-2 51
CC(=O)Nc1ccc2nc(CN3CCN(Cc4ccc(F)cc4)C(CCO)C3)ccc2c1 (stereo not drawn)	none
CC(=O)N1CCN(C2=Nc3cccc4cccc2c34)CC1	SENP6 inh 81, SENP8 block-2 67 | SENP8 conf-1 inactive | SENP6 confirm inactive | SENP7 conf inactive | Casp3 SENP sel inactive | SENP luc ctr inactive
Cc1ccc(CNc2ncccc2-c2nc3cc(Cl)ccc3o2)cc1	none
COCc1cc(C)nc(SCc2nc3ccccc3c(=O)[nH]2)c1C#N	none
Cc1ccc(NC(=O)CSc2nnc(-c3ccco3)c(-c3ccco3)n2)cc1	none
CN(C)c1cc(Cl)c2nonc2c1N	SENP6 inh 95, SENP7 inh 91, SENP8 block-1 89, SENP8 block-2 96 | SENP8 conf-1 inactive | SENP6 confirm inactive | SENP7 conf inactive | Casp3 SENP sel inactive | SENP luc ctr inactive | SENP8 conf-2 56
CCC(=O)N(C1=C(NC(C)C)C(=O)c2ccccc2C1=O)C(C)C	none
Cc1cc(C(=O)N/N=C2\CC(=O)c3ccccc32)c(C)n1-c1ccccc1	TRAIL sens C8 54, SENP8 block-2 54 | SENP8 conf-1 inactive | SENP6 confirm inactive | SENP7 conf inactive | Casp3 SENP sel inactive | SENP luc ctr inactive
N#C/C(=C\c1ccccc1)C(=O)Nc1ccccn1	none (no result: PPC-1+TRAIL kill)
O=[N+]([O-])c1cc([N+](=O)[O-])c2nonc2c1Nc1ccc(O)cc1	SENP6 inh 58, SENP8 block-1 79 (no result: PPC-1+TRAIL kill) | SENP8 conf-1 inactive | SENP6 confirm inactive | SENP7 conf inactive | Casp3 SENP sel inactive | SENP luc ctr inactive | SENP8 conf-2 inactive
c1ccc(N2CCN(c3nc4cc5c(cc4s3)OCO5)CC2)cc1	none
CC1=CC(=C(C#N)c2nc3ccccc3s2)C=C(C)N1c1ccc(F)cc1	SENP6 inh 54, SENP8 block-1 85 | SENP8 conf-1 inactive | SENP6 confirm inactive | SENP7 conf inactive | Casp3 SENP sel inactive | SENP luc ctr inactive | SENP8 conf-2 inactive
CSc1ncc(Cl)c(C(=O)Nc2ccc(C)c(C)c2)n1	none (no result: PPC-1+TRAIL kill)
